Screening results: PubChem BioAssay, several laboratories
esBAF inh: inhibitors of esBAF chromatin remodeling in mouse ES cells; 350,000 compounds, 2% hits; AID 602393; reporter increase, % at 12.5 µM; Bmi1-luciferase knock-in reporter, 24 h; 100% = twice the neutral-well signal; in the data active = activation above about 40%; inconclusive = no clear call, values can overlap the other calls;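 also: 0% = median of the plate's neutral control wells and 100% = double that signal; a rise in the Bmi1 reporter signal indicates esBAF inhibition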
Wnt act: activates Wnt/beta-catenin signaling in a reporter cell assay. activator, plate reader. activation, % at 9.35 µM. 300,000 compounds, 1.2% hits; in the data active = activation above about 30%, passing the limit was not always enough; inconclusive = no clear call, values can overlap the other calls;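 also: 0% = neutral control wells and 100% = positive control wells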
APOBEC3G inh: blocks human APOBEC3G single-stranded DNA deamination | Q9HC16 | recombinant A3G, ssDNA deamination FAM/TAMRA fluorescence | inhibition, % at 20 µM | 330,000 compounds, 0.28% hits | AID 493012;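 active = inhibition of at least 40% at 20 µM, with no more than 30% in the related APOBEC3A deaminase screen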;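 also: plate controls were DMSO wells with A3G for no effect and wells lacking A3G enzyme for full effect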
APOBEC3A inh: blocks human APOBEC3A ssDNA deamination; AID 493011; inhibition, % at 20 µM; P31941; 330,000 compounds, 0.41% hits; recombinant A3A, FAM/TAMRA ssDNA deamination fluorescence;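 active = at least 40% inhibition at 20 µM here, with at most 30% in a related deaminase screen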;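 also: plate controls were A3A with DMSO for no effect and wells lacking A3A enzyme for full effect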
Target sequence (P31941 whole entry, looked up): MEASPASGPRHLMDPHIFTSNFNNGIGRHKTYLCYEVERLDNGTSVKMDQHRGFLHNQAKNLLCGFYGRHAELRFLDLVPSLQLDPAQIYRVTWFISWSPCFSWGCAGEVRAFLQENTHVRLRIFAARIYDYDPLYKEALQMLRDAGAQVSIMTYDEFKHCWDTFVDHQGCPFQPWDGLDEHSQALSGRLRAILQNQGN
MITF act: activators of MITF-driven TRPM1 promoter activity in SK-MEL-5 cells; activation, % at 12.5 µM; SK-MEL-5 TRPM1-promoter luciferase, 24 h; % of positive control, neutral wells = 0; 300,000 compounds, 0.75% hits;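 active = mean activation of at least 80% with every replicate also reaching 80%; inconclusive = mean reaches 80% but some replicate falls short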;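 also: 0% = neutral control wells and 100% = parthenolide positive control wells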
PHOSPHO1 inh: inhibitors of human PHOSPHO1 phosphatase. recombinant PHOSPHO1, absorbance phosphatase assay. inhibition, % at 13.3 µM. 290,000 compounds, 1.1% hits; in the data active = inhibition above about 60%
Target sequence (Q8TCT1 whole entry, looked up): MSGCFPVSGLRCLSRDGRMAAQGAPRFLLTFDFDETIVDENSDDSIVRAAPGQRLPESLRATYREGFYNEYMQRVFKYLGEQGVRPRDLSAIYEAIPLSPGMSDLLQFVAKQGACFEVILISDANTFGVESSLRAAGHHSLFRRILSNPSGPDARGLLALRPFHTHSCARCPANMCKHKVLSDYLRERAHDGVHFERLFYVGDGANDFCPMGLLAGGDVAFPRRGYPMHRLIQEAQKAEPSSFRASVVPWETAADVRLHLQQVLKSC
Numbers without * were called inactive; ? = inconclusive; nt = no result given. A selection: hits, their analogues and other compounds. The true share with any hit is near 3.6%.

SMILES	esBAF inh	Wnt act	APOBEC3G inh	APOBEC3A inh	MITF act	PHOSPHO1 inh
C(=N\Nc1nc(-c2ccccc2)cs1)/c1cccnc1	63*	22	-6	-1	75	24
Cc1cccc(N2CCN(c3cccc(C)c3)C2c2cccnc2)c1	12	37*	-10	-2	nt	-8
CC(=O)c1ccc(N(C(=O)c2ccco2)C(C(=O)NC2CCCC2)c2cccs2)cc1 (stereo not given)	11	1	-4	-3	nt	31
Cc1noc(C)c1S(=O)(=O)N(C)C[C@H]1OCCCC[C@H](C)Oc2ccc(NC(=O)Nc3ccc(C(F)(F)F)cc3)cc2C(=O)N([C@H](C)CO)C[C@@H]1C	-5	nt	nt	nt	nt	nt
CCCC(=O)Nc1sc(C)c(-c2ccc(OC)cc2)c1C#N	nt	nt	-4	-1	-2	1
Cc1noc(C)c1S(=O)(=O)Nc1ccc2c(c1)C(=O)N([C@@H](C)CO)C[C@H](C)[C@@H](CN(C)Cc1ccccc1)OCCCC[C@@H](C)O2	0	nt	nt	nt	nt	nt
CCCN(C)C[C@@H]1OCCCC[C@H](C)Oc2ccc(NC(=O)Nc3ccc4c(c3)OCO4)cc2C(=O)N([C@H](C)CO)C[C@@H]1C	-5	nt	nt	nt	nt	nt
N/C(=N\OC(=O)c1ccccc1Cl)c1cccnc1	22	nt	-3	0	31	-10
CCCN1C[C@@H](C)[C@@H](OC)CN(C)C(=O)c2cc(NC(=O)c3ccccc3F)ccc2OC[C@@H]1C	-4	nt	nt	nt	nt	nt
COc1ccc(S(=O)(=O)N(C)C[C@H]2OCCCC[C@H](C)Oc3ccc(NC(=O)NC(C)C)cc3C(=O)N([C@H](C)CO)C[C@@H]2C)cc1	-4	nt	nt	nt	nt	nt
CN(Cc1cn(-c2ccccc2)nc1-c1ccc2c(c1)OCO2)Cc1nccn1C	-6	-1	-1	0	9	0
CC(=O)N1CCc2cc(S(=O)(=O)C(C)CC(=O)Nc3ccc(OC(F)(F)F)cc3)ccc21 (stereo not given)	45*	6	1	-3	29	1
O=S(=O)(NCc1cc(-c2ccc(Cl)cc2)no1)c1ccccc1	7	3	-3	2	nt	-137
CCOC(=O)COc1ccc(S(=O)(=O)NCC2CCCO2)cc1 (stereo not given)	0	-1	-8	-1	-11	197*
Clc1ccc(CSc2snnc2-c2ccccc2)c(Cl)c1	?	38*	-2	0	nt	13
C[C@@H]1CCCCO[C@H](CN(C)S(=O)(=O)c2ccc(Cl)cc2)[C@H](C)CN([C@@H](C)CO)C(=O)c2cc(NC(=O)Nc3ccc4c(c3)OCO4)ccc2O1	-4	nt	nt	nt	nt	nt
O=C(NOCc1ccccc1)OCc1ccccc1	63*	13	nt	nt	?	nt
O=C(O)CC(CN1C(=O)c2ccccc2C1=O)c1ccccc1 (stereo not given)	-10	45*	0	0	7	nt
C[C@@H]1CN([C@H](C)CO)S(=O)(=O)c2ccc(C#Cc3ccccn3)cc2O[C@@H]1CN(C)CC1CC1	1	nt	nt	nt	nt	nt
Cn1nc(C(F)(F)F)c2cc(C(=O)Nc3ccc(F)cc3)sc21	nt	-4	-4	-4	-10	16
CNC(=O)C[C@@H]1CC[C@@H]2[C@H](COC[C@H](O)CN2Cc2ccc(Cl)c(Cl)c2)O1	-2	nt	nt	nt	nt	nt
CCCNC(=O)N1C[C@H](C)[C@H](OC)CN(C)C(=O)c2ccc(NC(C)=O)cc2OC[C@@H]1C	1	nt	nt	nt	nt	nt
COc1cccc(NC(=O)c2ccccc2)c1	35	26	-6	-5	104*	nt
Cc1ccc(-c2cnc3c(c2)C(=O)N([C@H](C)CO)C[C@H](C)[C@H](CN(C)C(=O)c2ccccc2)O3)cc1	-2	nt	nt	nt	nt	nt
COc1ccc(/C=C/C(=O)Nc2ccccc2C(=O)N2CCCC2)cc1	56*	nt	0	0	nt	-1
SMILES	esBAF inh	Wnt act	APOBEC3G inh	APOBEC3A inh	MITF act	PHOSPHO1 inh
COc1ccccc1CN1[C@@H]2CN(C(=O)C3CCOCC3)c3ccccc3[C@@H]2[C@@H]1CO	-6	nt	nt	nt	nt	nt
CC(=O)c1ccc(NC(=O)Nc2ccccc2)cc1	48*	nt	1	-4	43	0
C[C@@H]1CN([C@@H](C)CO)C(=O)c2cc(NC(=O)Nc3cccc4ccccc34)ccc2O[C@H]1CN(C)Cc1ccc(C(F)(F)F)cc1	-2	nt	nt	nt	nt	nt
Cc1noc(C)c1S(=O)(=O)N(C)C[C@H]1Oc2ccc(NC(=O)Nc3ccc(C(F)(F)F)cc3)cc2CC(=O)N([C@@H](C)CO)C[C@@H]1C	1	nt	nt	nt	nt	nt
COc1ccc(CCNc2oc(-c3ccc(C)cc3)nc2C#N)cc1OC	5	0	-6	0	25	10
CCN(c1ccc(NC(=O)CSc2nnc3nc(C)cc(C)n23)cc1)C(C)C	-10	nt	6	4	0	73*
CN1CCN(C(=O)C[C@H]2CC[C@H]3[C@@H](COC[C@H](O)CN3C(=O)Nc3cc(Cl)cc(Cl)c3)O2)CC1	-4	nt	nt	nt	nt	nt
COc1ccc(-c2cc(C(=O)Nc3ccccc3F)on2)cc1	nt	11	-1	2	95*	-5
C[C@H]1CN([C@@H](C)CO)C(=O)Cc2cc(NC(=O)Cc3ccccc3)ccc2O[C@H]1CN(C)C(=O)NC1CCCCC1	6	nt	nt	nt	nt	nt
Clc1ccc(/C=N/Nc2ncnc3nc[nH]c23)cc1	11	0	-6	3	187*	-6
COc1ccc(-c2csc(-n3cccn3)n2)cc1	68*	33*	-5	0	?	nt
COc1cc(-c2nnc3sc(Cc4ccccc4)nn23)cc(OC)c1OC	0	-4	-8	-7	nt	70*
O=C(C1CC1)N1CCCCN2[C@H](C1)[C@@H](c1ccc(C#CC3CCCC3)cc1)[C@@H]2CO	0	nt	nt	nt	nt	nt
C=CCN(CC=C)CCOc1ccc(C)cc1[N+](=O)[O-]	53*	26	-5	0	10	34
CCOC(=O)c1c(-c2ccc(C)o2)csc1NC(=O)COC(=O)c1cccs1	0	-6	-7	-4	2	-10
Cc1ccccc1-c1nc(-c2ccc(NC(=O)c3cccs3)cc2)no1	51*	17	-5	-2	32	-4
O=C(C[C@@H]1CC[C@H]2[C@@H](COC[C@@H](O)CN2C(=O)c2ccccc2)O1)Nc1ccc(-c2ccccc2)cc1	7	nt	nt	nt	nt	nt
CC(=O)Nc1cccc(N/C=C(\C=O)c2nc3ccccc3o2)c1	58*	27	-1	2	1	-3
O=C1CC(=O)N(Cc2ccco2)C(=O)N1	-5	2	92	98	11	36
COCC(=O)N1C[C@@H](C)[C@@H](OC)CN(C)C(=O)c2cc(NC(=O)c3ccc(F)cc3)ccc2OC[C@@H]1C	-3	nt	nt	nt	nt	nt
Cc1ccc(C(=O)COC(=O)c2cccs2)cc1	nt	52*	-4	-1	57	-17
O=C(CSC(=S)N1CCSCC1)c1ccc(Cl)cc1	nt	6	-9	-1	82*	32
NS(=O)(=O)c1ccc(N=NN2CCCCC2)cc1	nt	39*	-8	1	46	14
O=C(Nc1ccc(NC(=O)c2cccs2)cc1)c1ccccc1	48*	13	-5	-3	57	8
CC(=O)Nc1cc2nn(-c3ccccc3)nc2cc1C	8	22	-2	-1	7	22
COc1cc(CNc2ccc3[nH]c(=O)[nH]c3c2)ccc1OCc1ccc(C)cc1	55*	44*	-6	-4	68	38
